This is part of a sample that, as a whole, favours compounds with a hit. Of some 83,000 tested, about 20% had one in any assay.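 The endpoint reported here, percent growth, reads 100 for growth as untreated, 0 for no net growth and -100 for all cells dead.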 Calls of active or inactive are those of the source. How the source made its calls: active means growth percent below 10; inactive means the rest.
Legend:
Assay in all cases: NCI-60 one-dose screen, 48 h (100 = growth as untreated, 0 = no growth, -100 = all killed)
Conditions in all cases: 10 µM unless noted
SR leukemia = test system: SR leukemia
RPMI-8226 leukemia = test system: RPMI-8226 leukemia
OVCAR-8 ovarian = test system: OVCAR-8 ovarian
OVCAR-5 ovarian = test system: OVCAR-5 ovarian
OVCAR-4 ovarian = test system: OVCAR-4 ovarian
SK-OV-3 ovarian = test system: SK-OV-3 ovarian
IGROV1 ovarian = test system: IGROV1 ovarian
OVCAR-3 ovarian = test system: OVCAR-3 ovarian
HS 578T breast = test system: HS 578T breast
NCI/ADR-RES ovarian = test system: NCI/ADR-RES ovarian
T-47D breast = test system: T-47D breast
BT-549 breast = test system: BT-549 breast
MDA-MB-435 melanoma = test system: MDA-MB-435 melanoma
SW-620 colon = test system: SW-620 colon
MCF7 breast = test system: MCF7 breast
HCT-116 colon = test system: HCT-116 colon
HCC-2998 colon = test system: HCC-2998 colon
KM12 colon = test system: KM12 colon

Measured: growth

CCOC(=O)n1cc(-c2nonc2-c2cn(C(=O)OCC)c3ccc(Br)cc23)c2ccccc21
inactive: SR leukemia 78.4% | RPMI-8226 leukemia 88.9% | OVCAR-8 ovarian 85.6% | OVCAR-5 ovarian 64.4% | OVCAR-4 ovarian 79.1% | SK-OV-3 ovarian 79.8% | IGROV1 ovarian 52.6% | OVCAR-3 ovarian 79.1% | HS 578T breast 87% | NCI/ADR-RES ovarian 86.5% | T-47D breast 52.9% | BT-549 breast 98.3% | MDA-MB-435 melanoma 99.9% | SW-620 colon 85.8% | MCF7 breast 69.6% | HCT-116 colon 62.7% | HCC-2998 colon 86.9% | KM12 colon 72.7%

O=C(O)CCCN1C(=O)/C(=C/c2cn(-c3ccccc3)nc2-c2ccc([N+](=O)[O-])cc2)SC1=S
inactive: SR leukemia 33.3% | RPMI-8226 leukemia 46.8% | OVCAR-8 ovarian 44.4% | OVCAR-5 ovarian 94.3% | OVCAR-4 ovarian 64% | SK-OV-3 ovarian 59.1% | IGROV1 ovarian 58.3% | OVCAR-3 ovarian 61.6% | HS 578T breast 63.6% | NCI/ADR-RES ovarian 43.5% | T-47D breast 61.6% | BT-549 breast 55.1% | MDA-MB-435 melanoma 48.6% | SW-620 colon 65.7% | MCF7 breast 52.3% | HCT-116 colon 36.9% | HCC-2998 colon 64.6% | KM12 colon 54.1%

Cc1ccc(-c2nc(N3CCCNCC3)c3oc(-c4ccccc4)nc3n2)cc1
active: SR leukemia -42.3% | RPMI-8226 leukemia -49.1% | OVCAR-8 ovarian -44.1% | OVCAR-5 ovarian -87.3% | OVCAR-4 ovarian -62.6% | IGROV1 ovarian -85.3% | OVCAR-3 ovarian -85.7% | HS 578T breast -29.8% | NCI/ADR-RES ovarian -45.5% | T-47D breast -67.5% | MDA-MB-435 melanoma -87.9% | SW-620 colon -73.3% | MCF7 breast -74.7% | HCT-116 colon -79.2% | HCC-2998 colon -92.1% | KM12 colon -81.5%
inactive: SK-OV-3 ovarian 95.5% | BT-549 breast 81.2%

OCCn1cc(-c2nc(-c3c[nH]c4ncccc34)cs2)c2cc(F)ccc21
inactive: SR leukemia 22% | RPMI-8226 leukemia 53.6% | OVCAR-8 ovarian 80.2% | OVCAR-5 ovarian 84.3% | OVCAR-4 ovarian 52.4% | SK-OV-3 ovarian 70.1% | IGROV1 ovarian 44.7% | OVCAR-3 ovarian 81% | HS 578T breast 70.9% | NCI/ADR-RES ovarian 82.6% | T-47D breast 35.2% | BT-549 breast 68.7% | SW-620 colon 57.9% | MCF7 breast 48.1% | HCT-116 colon 62.4% | HCC-2998 colon 65.3% | KM12 colon 28.4%
active: MDA-MB-435 melanoma 5.03%

CC(=O)c1c(C)nc2ccccc2c1/C=C/c1ccc(F)cc1
inactive: SR leukemia 81.2% | RPMI-8226 leukemia 66.5% | OVCAR-8 ovarian 92.9% | OVCAR-5 ovarian 97.7% | OVCAR-4 ovarian 76.7% | SK-OV-3 ovarian 100% | IGROV1 ovarian 85.1% | OVCAR-3 ovarian 92.9% | HS 578T breast 91.9% | NCI/ADR-RES ovarian 67.6% | T-47D breast 53.8% | BT-549 breast 87.1% | MDA-MB-435 melanoma 103% | SW-620 colon 97.1% | MCF7 breast 77.3% | HCT-116 colon 74.6% | HCC-2998 colon 99% | KM12 colon 90.7%

CC(=O)O[C@H]1CC2CCC3C(CC[C@@]4(C)C3C[C@H]([N+]3(C)CCCCC3)[C@@H]4OC(C)=O)[C@@]2(C)C[C@@H]1N1CCCCC1 (stereo partly drawn)
inactive: SR leukemia 99.5% | RPMI-8226 leukemia 110% | OVCAR-8 ovarian 98.1% | OVCAR-5 ovarian 110% | OVCAR-4 ovarian 103% | SK-OV-3 ovarian 106% | IGROV1 ovarian 111% | OVCAR-3 ovarian 112% | HS 578T breast 65% | NCI/ADR-RES ovarian 103% | T-47D breast 109% | BT-549 breast 108% | MDA-MB-435 melanoma 99.5% | SW-620 colon 106% | MCF7 breast 111% | HCT-116 colon 101% | HCC-2998 colon 111% | KM12 colon 108%

COc1ccc(OC)c(Nc2nnc(-c3ccc(O)c(OC)c3)o2)c1
inactive: SR leukemia 52.4% | RPMI-8226 leukemia 75% | OVCAR-8 ovarian 83.6% | OVCAR-5 ovarian 70% | OVCAR-4 ovarian 63.1% | SK-OV-3 ovarian 53.4% | IGROV1 ovarian 19.9% | OVCAR-3 ovarian 70.6% | HS 578T breast 39.6% | NCI/ADR-RES ovarian 68.7% | T-47D breast 43.9% | BT-549 breast 79.4% | MDA-MB-435 melanoma 85% | SW-620 colon 78.6% | MCF7 breast 77.7% | HCT-116 colon 63.8% | HCC-2998 colon 90.6% | KM12 colon 20.4%

Oc1c(Br)cc(Br)c2ccc(Cn3cc(-c4ccc(C(F)(F)F)cc4)nn3)nc12
active: SR leukemia -22.9% | RPMI-8226 leukemia -1.77% | OVCAR-3 ovarian -7.84% | SW-620 colon -16.3% | HCT-116 colon -0.0235%
inactive: OVCAR-8 ovarian 59.5% | OVCAR-5 ovarian 89% | OVCAR-4 ovarian 54% | SK-OV-3 ovarian 110% | IGROV1 ovarian 79.6% | HS 578T breast 101% | NCI/ADR-RES ovarian 105% | T-47D breast 46.2% | BT-549 breast 72.6% | MDA-MB-435 melanoma 48.2% | MCF7 breast 27.9% | HCC-2998 colon 117% | KM12 colon 104%

Cc1cc(C(=O)O)c(C)n1-c1cccc(C(=O)O)c1
inactive: SR leukemia 62.6% | RPMI-8226 leukemia 107% | OVCAR-8 ovarian 73.4% | OVCAR-5 ovarian 66.4% | OVCAR-4 ovarian 91.4% | SK-OV-3 ovarian 105% | IGROV1 ovarian 56.9% | OVCAR-3 ovarian 121% | HS 578T breast 92.5% | NCI/ADR-RES ovarian 72.1% | T-47D breast 84.1% | BT-549 breast 83.3% | MDA-MB-435 melanoma 100% | SW-620 colon 44.6% | MCF7 breast 61.2% | HCT-116 colon 35.3% | HCC-2998 colon 101% | KM12 colon 97.8%

O=S(=O)(NCCNc1nccc(-c2c(-c3ccc(F)c(O)c3)nc3sccn23)n1)c1ccc(O)cc1
inactive: SR leukemia 38.4% | RPMI-8226 leukemia 17.9% | OVCAR-8 ovarian 32.8% | OVCAR-5 ovarian 104% | OVCAR-4 ovarian 34.1% | SK-OV-3 ovarian 53.7% | IGROV1 ovarian 36.1% | OVCAR-3 ovarian 57.4% | HS 578T breast 64.1% | NCI/ADR-RES ovarian 39.6% | BT-549 breast 55.1% | SW-620 colon 67.1% | MCF7 breast 27.6% | HCT-116 colon 30.4% | HCC-2998 colon 76.5% | KM12 colon 13.9%
active: T-47D breast 6.97% | MDA-MB-435 melanoma 9.31%

O=C(C[C@]1(O)C(=O)Nc2ccccc21)c1cccc(C(F)(F)F)c1
inactive: SR leukemia 96.7% | RPMI-8226 leukemia 88.7% | OVCAR-8 ovarian 95.1% | OVCAR-5 ovarian 81.4% | OVCAR-4 ovarian 91.3% | SK-OV-3 ovarian 75.8% | IGROV1 ovarian 67.6% | OVCAR-3 ovarian 77.9% | HS 578T breast 90.3% | NCI/ADR-RES ovarian 94.7% | T-47D breast 87.9% | BT-549 breast 97.6% | MDA-MB-435 melanoma 103% | SW-620 colon 91.9% | MCF7 breast 81.2% | HCT-116 colon 95.5% | HCC-2998 colon 107% | KM12 colon 87.6%

CC1OC(n2c3ccccc3c3c4c(c5c6ccccc6[nH]c5c32)C(=O)N(CCN2CCCC2)C4=O)CC(O)C1O (stereo not drawn)
active: SR leukemia -2.62% | RPMI-8226 leukemia 5.56% | MCF7 breast 9.93%
inactive: OVCAR-8 ovarian 53.1% | OVCAR-5 ovarian 78.1% | OVCAR-4 ovarian 22.9% | SK-OV-3 ovarian 32.1% | IGROV1 ovarian 48.9% | OVCAR-3 ovarian 60.2% | HS 578T breast 58.2% | NCI/ADR-RES ovarian 54.1% | T-47D breast 51.9% | BT-549 breast 65.6% | MDA-MB-435 melanoma 41.8% | SW-620 colon 17.7% | HCT-116 colon 25.8% | HCC-2998 colon 22% | KM12 colon 26.3%

CCN1CCN(C(=O)[C@]23CCC(C)(C)C[C@@H]2C2=CC[C@@H]4[C@@]5(C)CCC(=O)C(C)(C)[C@@H]5CC[C@@]4(C)[C@]2(C)CC3)CC1
inactive: SR leukemia 12.2% | OVCAR-8 ovarian 63% | OVCAR-5 ovarian 72.2% | OVCAR-4 ovarian 50.7% | SK-OV-3 ovarian 70.1% | IGROV1 ovarian 65% | OVCAR-3 ovarian 56.4% | HS 578T breast 40.7% | NCI/ADR-RES ovarian 39.7% | T-47D breast 56.4% | BT-549 breast 58.6% | MDA-MB-435 melanoma 33.9% | SW-620 colon 31.8% | MCF7 breast 39.9% | HCT-116 colon 19.1% | HCC-2998 colon 62.8% | KM12 colon 41.2%
active: RPMI-8226 leukemia 9.86%

COc1c(C(=O)Nc2ccc(C)c(Br)c2)ccc2ccccc12
inactive: SR leukemia 54.3% | RPMI-8226 leukemia 95.7% | OVCAR-8 ovarian 99.3% | OVCAR-5 ovarian 92.2% | OVCAR-4 ovarian 82.9% | SK-OV-3 ovarian 97.9% | IGROV1 ovarian 94.3% | OVCAR-3 ovarian 107% | HS 578T breast 85.5% | NCI/ADR-RES ovarian 84.6% | T-47D breast 88.9% | BT-549 breast 101% | MDA-MB-435 melanoma 31.7% | SW-620 colon 81.1% | MCF7 breast 96% | HCT-116 colon 96.5% | HCC-2998 colon 99.9% | KM12 colon 81.2%

C=C1C(=O)O[C@H]2[C@H]1CC/C(COC(=O)NCc1ccc(Cn3c(=O)sn(CCCCC)c3=O)cc1)=C\CC[C@@]1(C)O[C@@H]21
active: SR leukemia 3.58% | RPMI-8226 leukemia -22.8% | OVCAR-3 ovarian -56.1% | T-47D breast 0.543% | SW-620 colon -61.1% | MCF7 breast 6.29% | HCT-116 colon -12.3%
inactive: OVCAR-8 ovarian 58% | OVCAR-5 ovarian 72.5% | OVCAR-4 ovarian 29.5% | SK-OV-3 ovarian 93.6% | IGROV1 ovarian 24.1% | HS 578T breast 71% | NCI/ADR-RES ovarian 99.8% | BT-549 breast 42.5% | MDA-MB-435 melanoma 25.7% | HCC-2998 colon 94.6% | KM12 colon 95.9%

N#Cc1c(-c2ccc(Cl)cc2)c(C#N)c2c(C#N)c(N)nn2c1N
inactive: SR leukemia 69.5% | RPMI-8226 leukemia 73.9% | OVCAR-8 ovarian 88% | OVCAR-5 ovarian 86.9% | OVCAR-4 ovarian 82.4% | SK-OV-3 ovarian 70.5% | IGROV1 ovarian 74.1% | OVCAR-3 ovarian 93.8% | HS 578T breast 79.4% | NCI/ADR-RES ovarian 96.3% | T-47D breast 57% | BT-549 breast 75.5% | MDA-MB-435 melanoma 95.4% | SW-620 colon 94.7% | MCF7 breast 81.3% | HCT-116 colon 96.1% | HCC-2998 colon 102% | KM12 colon 92.9%
